# According to PubChem BioAssay AID463173 (ICCB-Longwood Screening Facility, Harvard Medical School, 2010):
# The whole screen tested about 52,000 compounds, of which about 1,700 (3.3%) were called active. Rule as the data show it: active = survival mostly below about 52% (no sharp cut-off); inactive = mostly above about 56%. The entries come from a sample that favours actives as a whole.
# Test system: Wild type
# Assay: S. aureus survival, RN4220 and DeltatarO strains – OD600, teichoic acid synthesis inhibitors, primary screen (AID 463173)
# Conditions: S. aureus RN4220 wild type/DeltatarO growth, OD600, 18 h, active compounds read low, screened at 18.75 µg/mL (by protocol)
row,SMILES,survival
1,CC(C)c1ccc(OC(=O)c2cc(-c3ccccc3)on2)cc1,106% (inactive)
2,CCCOc1ccc(CC2C(=O)Nc3ccc(Br)cc32)cc1 (centres undefined),-7% (active)
3,COC(=O)c1ccccc1NC(=O)CSc1nnc2cc(C)c3cc(C)cc(C)c3n12,72% (inactive)
4,CCOC(=O)c1[nH]c(C)c(CCC(=O)Nc2ccccc2OCC)c1C,84% (inactive)
5,Cc1cc(C)n(-c2nc3ccccc3nc2N2CCN(c3cccc(C)c3C)CC2)n1,-1% (active)
6,COC(=O)c1cccc2c1NC(c1cccnc1)C1CC=CC21 (centres undefined),111% (inactive)
7,CCC1CCCCN1CC(=O)N1CCCc2c1c(=O)oc1ccc(OCc3ccccc3)cc21 (centres undefined),3% (active)
8,O=C(CSc1nnc(-c2ccccc2F)o1)Nc1cccc(C(F)(F)F)c1,60% (inactive)
9,COCCNC(=O)c1ccc2c(=O)n(CCOC)c(SCC(=O)c3c[nH]c4ccccc34)nc2c1,-1% (active)
10,CCOCN(C(=O)Cn1c(CC(C)C)nc2ccccc21)c1c(C)cccc1CC,5% (active)
11,COCCNC(=O)CCCn1c(SCC(=O)Nc2cccc(C)c2)nc2c(sc3ccccc32)c1=O,86% (inactive)
12,CCN(CC)CCCNC(=O)c1c(C)oc2ncnc(N3CCOCC3)c12,136% (inactive)
13,COc1ccc(CCNC(=O)CSc2nc3ccccc3nc2Cc2ccc(C)cc2)cc1OC,52% (inactive)
14,CCCCN1C(=O)CN(C2CCCCCC2)C(=O)C1c1ccc(OCCC)c(OC)c1 (centres undefined),87% (inactive)
15,Cc1nn(C(=O)COc2ccc(Cl)cc2)c(C)c1Sc1ccccc1,88% (inactive)
16,Cn1c(-c2cccc(Br)c2)cnc1NCc1cccc(F)c1,27% (inactive)
17,O=C(c1cc2nc(-c3ccccc3)cc(-c3ccccc3)n2n1)N1CCCC1,100% (inactive)
18,CCOC(=O)C1CCN(c2nc3ccccc3nc2Cl)CC1,-26% (active)
19,Clc1ccc(CCNC(c2ccc(Cl)cc2)c2nnc(-c3ccccc3)o2)cc1 (centres undefined),86% (inactive)
20,COc1ccccc1N1CCN(C(=O)c2cc(-c3ccc(F)cc3)on2)CC1,73% (inactive)

row,SMILES,survival
1,Cc1ccc(Cl)cc1N1CCN(C(=O)c2ccc(NC(=O)c3nsc4ccccc34)cc2)CC1,1% (active)
2,CCOC(=O)c1c(C)[nH]c(C)c1S(=O)(=O)N1CCC(C(=O)NCc2ccccc2)CC1,55% (inactive)
3,Cc1ccc(CN2C(=O)c3ccccc3Sc3ccc(C(=O)NCc4ccco4)cc32)cc1,55% (inactive)
4,CCOC(=O)c1ccc(N2C(=O)c3n[nH]c(C)c3C2c2cccc(Br)c2)cc1 (centres undefined),3% (active)
5,COc1ccc(C2c3c(n(C)c4ccccc34)C(=O)N2CC(=O)Nc2cccc(F)c2)cc1 (centres undefined),85% (inactive)
6,CCOc1ccc(NC(=O)c2ccc(-c3nc(COc4ccccc4)c(C)o3)cc2)cc1,89% (inactive)
7,COc1ccc(Cn2ccc3nc(C)c(C(=O)NCc4cccc(OC)c4)cc3c2=O)cc1,75% (inactive)
8,NCCC(=O)N1c2ccccc2Sc2ccc(Cl)cc21,104% (inactive)
9,CCOC(=O)c1c(-c2ccccc2)csc1NC(=O)c1cc(-c2cccc(OC)c2)on1,72% (inactive)
10,CCNC(=O)c1c(NC(=O)c2cc(=O)c3ccc(C)c(C)c3o2)sc2c1CCCC2,85% (inactive)
11,Cc1cc(C)cc(NC(=O)NCC2CCN(Cc3cc(C)ccc3C)CC2)c1,83% (inactive)
12,Cc1ccc(-c2nnc(SCC(=O)c3ccc(Cl)cc3)n2-c2ccccc2)cc1,94% (inactive)
13,COc1ccccc1C1c2c(-c3ccc(Cl)cc3)n[nH]c2C(=O)N1c1ccc(C)cc1 (centres undefined),85% (inactive)
14,COC(=O)c1ccc(OC)c(CN2CCCN(Cc3ccc(C)cc3)S2(=O)=O)c1,-3% (active)
15,O=C(COCc1cc(-c2cccs2)on1)N1CCN(c2ccccc2)CC1,68% (inactive)
16,COc1ccc(OC(=O)c2cc(-c3ccc4c(c3)OCCO4)on2)cc1,109% (inactive)
17,CCOc1ccc(NC(=O)CCCn2c(C)c3cnn(-c4ccccc4)c(=O)c3c2C)cc1,89% (inactive)
18,Cc1ccc(CNS(=O)(=O)c2ccc3[nH]c4c(c3c2)CCCC4)cc1,82% (inactive)
19,CNC(=O)C1CCC(Cn2c(=O)c3sccc3n(CC(=O)NCc3ccc(F)cc3)c2=O)CC1 (centres undefined),45% (inactive)
20,O=C(CSc1nc2ncccc2o1)Nc1ccc(Cl)cc1F,81% (inactive)

row,SMILES,survival
1,CCc1ccc(-n2nc(C)c3c(C(=O)Nc4cccc(C(F)(F)F)c4)cc(C)nc32)cc1,-3% (active)
2,COc1cc(Cl)c(C)cc1Nc1nc2ccccc2n2cnnc12,127% (inactive)
3,COc1ccccc1CNC(=O)Cn1ncc2c3ccccc3n(Cc3ccccc3C)c2c1=O,85% (inactive)
4,CCC(C(=O)NC1CCCCC1)n1c(SCc2cccc(F)c2)nc2ccncc21 (centres undefined),124% (inactive)
5,COC(=O)c1cc2oc3ccccc3c2n1Cc1nc(-c2cccc(C)c2)oc1C,72% (inactive)
6,O=C(COc1ccccc1)Nc1ccc(C(=O)OCc2cc(=O)n3nc(C4CC4)sc3n2)cc1,64% (inactive)
7,Cc1cccc(OCCCn2c(CCNC(=O)C(C)(C)C)nc3ccccc32)c1,84% (inactive)
8,Cc1cccc(N(C)C(=O)Cn2cnc3nc4c(cc3c2=O)CCCC4)c1,-1% (active)
9,Cc1ccc(-n2c(SCCC(C)C)nc3sc4c(c3c2=O)CC(C)(C)OC4)cc1,76% (inactive)
10,CCCNC(=O)C1CCC(Cn2c(=O)c3sccc3n(CC(=O)N(CC)CC)c2=O)CC1 (centres undefined),128% (inactive)
11,COc1ccc(-c2cc(C(=O)Nc3c(Cl)cccc3Cl)no2)cc1OC,79% (inactive)
12,CC(=O)NCCc1nc2ccccc2n1CCCCOc1ccc(Cl)cc1,95% (inactive)
13,CC1CCN(C(=O)Cn2c(=O)oc3cc(S(=O)(=O)N4CCCCC4)ccc32)CC1,83% (inactive)
14,CCOc1cc(CNc2ccc(O)cc2)cc(Br)c1OCc1ccccc1,-5% (active)
15,CCCCNC(=O)c1cnc2c(-c3ccc(OCC)c(OCC)c3)c(C)nn2c1-c1ccccc1,80% (inactive)
16,COc1ccccc1OCc1nc(-c2cccc(C)c2)no1,0% (active)
17,Cc1cc(C)cc(N2CC(c3nc(-c4cccc(Cl)c4)no3)CC2=O)c1 (centres undefined),32% (inactive)
18,CSc1ccc(-c2nc3cc(C)ccn3c2Nc2ccc(C)cc2)cc1,87% (inactive)
19,Cc1cccc(C)c1NC(=O)c1ccc2c(c1)nnn2C1CCCC1,-6% (active)
